Compounds without any hit were thinned out: in the full panel of roughly 83,000, 20% have a hit.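 How to read the values: 0–100, growth inhibition (40 = 60% inhibited); 0, no net growth; -100 to 0, cell death (-40 = 40% of starting cells died; -100 = all dead).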 Unmarked numbers belong to inactive results. Activity calls are given as the source filed them. The calls were made as follows: active = growth percent below 10; inactive = the rest.

Experiment in all cases: NCI-60 one-dose screen, 48 h (100 = growth as untreated, 0 = no growth, -100 = all killed)
Experiment [1] relates to DU-145 prostate. The settings on record: 10 µM unless noted.
The test system of experiment [2] is K-562 leukemia. The settings on record: 10 µM unless noted.
The test system of experiment [3] is MALME-3M melanoma. The settings on record: 10 µM unless noted.
Experiment [4] deals with MDA-MB-231 breast. The settings on record: 10 µM unless noted.
Experiment [5] has as its system RXF 393 renal. The settings on record: 10 µM unless noted.
Experiment [6] relates to SF-268 CNS. The settings on record: 10 µM unless noted.
The subject of experiment [7] is SF-295 CNS. The note with it: 10 µM unless noted.
Experiment [8] deals with SF-539 CNS. The note with it: 10 µM unless noted.
Experiment [9] concerns UACC-257 melanoma. The settings on record: 10 µM.

With `NC(=O)c1c(NC(=O)c2cccc(C(F)(F)F)c2F)sc2c1CCC(=O)C2`, the growth is 89.1% in experiment [1]; 13.4% in experiment [2]; 19.4% in experiment [3]; 12.9% in experiment [4]; -5.49% (active) in experiment [5]; 21.6% in experiment [6]. For the same compound, the growth was 40% in experiment [7], 0.149% (active) in experiment [8] and 12.9% in experiment [9].
Consider `CS(=O)(=O)c1ccc(-c2nn(-c3ccccc3)cc2/C=C/C(=O)c2ccc(Br)cc2)cc1`, for which the growth in experiment [1] is 100%; in experiment [2], 47.3%; in [3], 71.3%; in experiment [4], 88.3%; in [5] it was 93.7%; in experiment [6], 99.4%. In addition, the growth in [7] is 104%; in experiment [8], 102%; in experiment [9], 96.3%.
On to `CN1C(=O)N(C)C2Nn3c(s/c(=C\c4ccccn4)c3=O)=NC21` (stereo unspecified), for which the growth is 111% in [1]; 108% in experiment [2]; 82.4% in experiment [3]; 99.5% in [4]; 110% in [5]; 103% in experiment [6]. Further, the figures for the growth in experiment [7], in experiment [8] and in experiment [9] were 104%, 101% and 96%, respectively.
For the compound `Cn1c(SC(C(=O)Nc2ccc(F)cc2)c2ccccc2)nc2ccccc2c1=O` (stereo unspecified), the growth in [1] is 112%; in experiment [2], 103%; in [3], 88%; in experiment [4], 99.4%; in [5], 117%; in experiment [6], 106%. Moreover, the growth in experiment [7] was 98.2%; in experiment [8] it was 96.1%; in [9], 95.6%.
In the case of `O=c1oc2ccc(-c3ccc(F)cc3F)cc2c(=O)n1-c1cccc(C(F)(F)F)c1`, the growth in experiment [1] is 15.6%; in experiment [2], 12.9%; in experiment [3], -14.7% (active); in experiment [4], -4.78% (active); in [5], -24.7% (active); in experiment [6], 16.1%. For the same compound, the growth in experiment [7] is -17.3% (active); in [8], 11.6%; in experiment [9], -9.2% (active).
`CS(=O)(=O)c1ccc(-c2nn(-c3ccccc3)cc2/C=N/NC(=O)c2ccncc2)cc1`: the growth was 88.8% in [1]; 62.5% in experiment [2]; 95.5% in experiment [3]; 104% in experiment [4]; 78.2% in experiment [5]; 101% in experiment [6]. Further, the results for the growth in [7], in [8] and in experiment [9] were 102%, 101% and 96.7%, respectively.
Turning to `O=C(/C=C/c1cccc(O)c1)c1ccc(O)cc1`, the growth in experiment [1] is 15.8%; in experiment [2], 23.2%; in [3] it was 106%; in [4], 89.3%; in experiment [5], 94.8%; in experiment [6] it was 89.9%. In addition, the growth in [7] is 98.2%; in experiment [8], 43.3%; in experiment [9], 95.3%.
As for `Nc1cc(F)ccc1NC(=O)c1ccc(NC(=O)C/C=C/c2cccnc2)cn1`, the growth was -3.71% (active) in experiment [1]; 20% in experiment [2]; 11.6% in experiment [3]; 45.3% in experiment [4]; -17.5% (active) in experiment [5]; 30.8% in [6]. The growth in experiment [7] is 22.3%; in experiment [8], 6.21% (active); in experiment [9] it was 17.8%.
For `COc1ccc(S(=O)(=O)NCCCNc2nccc(-n3cnc4ccccc43)n2)cc1`, the growth in experiment [1] is 100%; in [2], 78.8%; in experiment [3] it was 107%; in experiment [4], 84.1%; in experiment [5], 80.6%; in experiment [6], 91.6%. The figures for the growth in experiment [7], in experiment [8] and in experiment [9] were 90.5%, 83.9% and 100%, respectively.
With `N=c1c2cc(-c3ccccc3)oc2ncn1/N=C/c1ccccc1`, the growth in [1] is 96.7%; in experiment [2], 27.6%; in experiment [3] it was 48.9%; in [4] it was 95.1%; in experiment [5] it was 49.4%; in experiment [6], 89%. Moreover, the growth in experiment [7] was 84.3%; in [8], 85.8%; in [9], 85.6%.
As for `COc1cc(/C=C/C(=O)c2ccc(NC(=O)CSc3nnc(-c4ccc5nc(-c6ccccc6)[nH]c5c4)o3)cc2)cc(OC)c1OC`, the growth is 91% in experiment [1]; 58.3% in [2]; 109% in experiment [3]; 93.6% in experiment [4]; -6.89% (active) in experiment [5]; 97.7% in experiment [6]. Moreover, the growth was 105% in [7], 82.5% in [8] and 87.6% in experiment [9].
As for `CCN(CC)c1ccc2cc(C(=O)NCCOCCOCCOCCn3cc(CCC(=O)Nc4ccc(C(=O)c5ccc(NC(=O)OC(C)(C)C)cc5)cc4)nn3)c(=O)oc2c1`, the growth in experiment [1] was 61.8%; in [2], 38.3%; in experiment [3] it was 83.9%; in experiment [4], 53.7%; in [5], 69.8%; in [6], 65%. Further, the growth is 43.3% in experiment [7], 79.5% in [8] and 63.1% in experiment [9].
For the compound `O=C(O)c1ccc(-n2cc(CNc3ccc(Cl)cc3)c(-c3ccc(F)cc3)n2)cc1`, the growth was 103% in [1]; 83.4% in [2]; 92.9% in [3]; 94.2% in experiment [4]; 94.9% in [5]; 104% in experiment [6]. The growth in [7] was 87.6%; in experiment [8] it was 98.1%; in [9], 101%.
Consider `Cc1nn(-c2ccccc2)cc1/C=N/Nc1nc(Nc2ccccc2)nc(Nc2ccc(S(N)(=O)=O)cc2)n1`, for which the growth in experiment [1] was 9.14% (active); in experiment [2] it was 9.56% (active); in experiment [3] it was -25.6% (active); in experiment [4] it was -20.8% (active); in experiment [5], -20.4% (active); in [6] it was -7.97% (active). Besides, the growth in experiment [7] was 10.7%; in [8], -71.1% (active); in experiment [9] it was 55.3%.

The values are drawn from PubChem BioAssay (NCI).
